13 compounds from PubChem BioAssay (NCATS) can be followed below.

Experiment in all cases: qHTS profiling for inhibitors of Plasmodium falciparum proliferation (AID 504749); note: nearly all actives have a fitted effect of over 60% in size
Settings in all cases: P. falciparum in erythrocytes, SYBR Green DNA, 72 h; series mostly up to 28.7 µM
For orientation: Quantitative high-throughput screening tests each substance at several concentrations.

For experiment [1], the system named is ATS95. The gist of the method: (§1)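 Three-day growth assay of blood-stage parasites in erythrocytes (0.3% parasitemia, 2.5% hematocrit) at 37 C, 5% CO2, quantified by SYBR Green DNA staining after overnight detergent lysis.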
Experiment [2] concerns C2A. The gist of the method: as §1
Experiment [3] relates to CP185. The gist of the method:
as §1

The test system of experiment [4] is CP191. The gist of the method:
as §1

The subject of experiment [5] is CP194. The essentials:
as §1

The subject of experiment [6] is CP201. The essentials: as §1
Experiment [7] has as its system CP203. The gist of the method: as §1
In experiment [8] the test system is CP211. The gist of the method:
as §1

Experiment [9] deals with CP215. The essentials:
as §1

The test system of experiment [10] is CP217. The essentials: as §1
Experiment [11] concerns CP237. The essentials: as §1
In experiment [12] the test system is CP238. The essentials: as §1
In experiment [13] the test system is CP247. The essentials: as §1
The subject of experiment [14] is CP250. The essentials:
as §1

In experiment [15] the test system is CP252. The essentials:
as §1

Experiment [16] concerns CP256. The gist of the method:
as §1

For experiment [17], the system named is CP260. The essentials:
as §1

For experiment [18], the system named is CP262. The gist of the method:
as §1

Experiment [19] relates to CP265. The gist of the method: as §1
Experiment [20] deals with CP192. The essentials: as §1

Structures are written as SMILES. Records with an inconclusive call do not appear. Active and inactive are the calls of the source. Calls come from the whole dose curve; as a rule, active = well fitted inhibition curve with a large enough effect; inconclusive = small, poorly fitted or top-dose-only effect; inactive = flat fitted curve, though single readings scatter.
Potency is the fitted concentration of half-maximal effect.

Regarding `CC(=O)OCC(COC(C)=O)OC(C)=O`, the Potency entry in experiment [1], in [2], in [3], in [7], in experiment [9] and in [11] was “inactive” in each case. Moreover, the Potency entry in [12], in experiment [13], in experiment [14], in experiment [17] and in experiment [19] was “inactive” each time. Moreover, the call in [4], in [5], in [6], in [8], in experiment [10] and in experiment [15] was inactive. The result in experiment [16] and in experiment [18] was inactive.

In the case of `Cc1cc(OI)c(C(C)C)cc1-c1cc(C(C)C)c(OI)cc1C`, the Potency entry in experiment [3], in experiment [7], in experiment [11] and in experiment [14] was “inactive” each time. Also, the result in experiment [5], in experiment [6], in experiment [8], in experiment [16] and in [18] was inactive.

Turning to `NC(=O)CCCCC1CCSS1` (stereo not drawn), the Potency entry in [1], in experiment [2], in experiment [3], in experiment [12], in experiment [13] and in experiment [14] was “inactive” throughout. For the same compound, the Potency entry in experiment [19] is “inactive”. The outcome in [4], in [20], in experiment [5], in experiment [6], in experiment [8] and in experiment [10] was inactive. Moreover, the compound was classed as inactive in experiment [15], in [16] and in [18].

As to `NC(=O)c1ccc([N+](=O)[O-])cc1Cl`, the Potency result in experiment [1], in experiment [2], in experiment [3], in experiment [7], in experiment [9] and in experiment [11] was “inactive” in each case. Moreover, the Potency result in experiment [12], in experiment [13] and in [14] was “inactive” throughout. Besides, the outcome in experiment [20], in [5], in experiment [6], in [8], in [10] and in experiment [15] was inactive. For the same compound, the call in experiment [16] and in [18] was inactive.

Consider `CCCNC(C)(C)COC(=O)c1ccccc1`, for which the Potency result in experiment [1], in experiment [2], in experiment [3], in experiment [9], in experiment [12] and in experiment [13] was “inactive” each time. Besides, the Potency result in experiment [14], in experiment [17] and in experiment [19] was “inactive” in each case. The outcome in experiment [4], in experiment [20], in experiment [5], in experiment [6], in experiment [8] and in [10] was inactive. In addition, the outcome in [15], in experiment [16] and in experiment [18] was inactive.

For `Cc1c(NC(=O)c2cccnc2)c(=O)n(-c2ccccc2)n1C`, the Potency entry in experiment [1], in experiment [2], in experiment [3], in experiment [11], in experiment [12] and in experiment [13] was “inactive” each time. Besides, the Potency entry in experiment [14], in [17] and in experiment [19] was “inactive” throughout. For the same compound, the call in [4], in [20], in experiment [5], in experiment [6], in experiment [8] and in experiment [10] was inactive. In addition, the call in experiment [15], in experiment [16] and in experiment [18] was inactive.

`Nc1ncnc(Nc2ccccc2)n1`: the Potency entry in experiment [1], in experiment [2], in [3], in [7], in experiment [9] and in [11] was “inactive” each time. In addition, the Potency entry in experiment [12], in [13], in experiment [17] and in experiment [19] was “inactive” throughout. In addition, the call in experiment [20], in experiment [5], in [6], in experiment [8], in experiment [10] and in [15] was inactive. Also, in experiment [16], the compound was classed as inactive.

Regarding `CC(C)CCCC(C)CCCC(C)CCCCC(C)CCCC(C)CCCC(C)C` (stereo not drawn), the Potency result in experiment [2], in experiment [3], in experiment [7], in experiment [9], in [11] and in experiment [12] was “inactive” in each case. Moreover, the Potency entry in experiment [13], in [14], in [17] and in experiment [19] was “inactive” each time. Also, the call in experiment [4], in experiment [20], in [5], in [6], in experiment [8] and in experiment [10] was inactive. For the same compound, the outcome in experiment [15], in experiment [16] and in experiment [18] was inactive.

For the compound `Cc1cc(O)cc(C)c1Cl`, the Potency entry in [2], in experiment [3], in experiment [7], in experiment [9], in [11] and in experiment [12] was “inactive” in each case. Further, the Potency entry in experiment [13] and in [14] was “inactive” throughout. Moreover, the result in [20], in experiment [5], in [6], in experiment [8], in experiment [10] and in experiment [15] was inactive. The result in experiment [16] and in experiment [18] was inactive. Further, the Potency in experiment [19] is 11.2 µM (active).

Consider `CC[N+](C)(CC)CCOC(=O)C1c2ccccc2Oc2ccccc21`, for which the Potency entry in experiment [1], in [2], in [3], in [7], in experiment [9] and in [11] was “inactive” throughout. Also, the Potency entry in experiment [13] and in [19] was “inactive” each time. The outcome in experiment [20], in [5], in experiment [6], in experiment [8], in [10] and in [15] was inactive. The compound was classed as inactive in experiment [18].

Take `COc1ccc(Cc2cnc(N)nc2N)cc1OC`: the Potency result in experiment [1], in experiment [2], in experiment [3], in experiment [9], in experiment [11] and in [12] was “inactive” each time. In addition, the Potency entry in [13], in [14] and in [19] was “inactive” in each case. Besides, the outcome in experiment [4], in experiment [20], in experiment [5], in [6], in [8] and in [10] was inactive. Moreover, the compound was called inactive in experiment [15], in [16] and in experiment [18].

As for `CCN1CC(CCN2CCOCC2)C(c2ccccc2)(c2ccccc2)C1=O` (stereo not drawn), the Potency entry in [1], in [2], in experiment [3], in experiment [9], in experiment [12] and in experiment [13] was “inactive” each time. In addition, the Potency entry in experiment [14] and in [17] was “inactive” throughout. Besides, the compound was called inactive in experiment [4], in experiment [20], in experiment [5], in [6], in experiment [8] and in experiment [10]. The compound was classed as inactive in experiment [15], in experiment [16] and in experiment [18].

Regarding `NC(N)=NS(=O)(=O)c1ccc(N)cc1`, the Potency entry in experiment [2], in experiment [3], in experiment [9], in [11], in [12] and in experiment [13] was “inactive” each time. Also, the Potency entry in experiment [14], in [17] and in [19] was “inactive” throughout. For the same compound, the call in experiment [4], in experiment [20], in [5], in [6], in experiment [8] and in experiment [10] was inactive. Besides, the call in experiment [15], in experiment [16] and in experiment [18] was inactive.
